Only a selection was taken, and hits are over-represented in it overall.
Pf Dd2 growth – inhibitors of Plasmodium falciparum Dd2 growth | P. falciparum Dd2 growth, SYBR Green, 72 h | Potency, µM (series often up to 28.9 µM), hits mostly inhibitors | hit rate 4.3% among 120,000 | AID 1347417; active = well fitted inhibition curve with a large enough effect; note: nearly all actives have a fitted effect of over 65% in size
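Infected erythrocytes (Dd2, 0.3% parasitemia, 2.5% hematocrit final) are added to compound in RPMI-1640/Albumax II medium, grown 72 h at 37C in low oxygen, then lysed with saponin/Triton-X containing SYBR Green and read by fluorescence.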
Numbers stand for hits; [ ] = another dose, or the depositor's remark.

How did CC(=O)N1CCCn2nc(C)c(-c3ccccc3OCc3ccccc3)c21 do in these assays?
Pf Dd2 growth: inactive

Results for Cc1cc(CNC(=O)[C@@H]2CCC[C@@H](NCc3nccn3C)CN(C)C(=O)C2)no1 ?
Pf Dd2 growth: inactive

How did COc1ccc(C2(C(=O)N3CCC4(CCC4OC)CC3)CC2)cc1 (centres undefined) do in these assays?
Pf Dd2 growth: inactive

Results for COc1ccc(C(=O)NC[C@@H]2C=C(C)[C@H](Cc3nnc(-c4ccncc4)o3)C[C@H]2C(C)C)cc1 ?
Pf Dd2 growth: 3.55µM

How did COCCN1CCC(N2CCN(S(=O)(=O)c3ccc(Cl)cc3C)CC2)C1=O (centres undefined) do in these assays?
Pf Dd2 growth: inactive

Results for Cc1ccccc1N1CCCN(Cc2cccc(CCN)c2)CC1 ?
Pf Dd2 growth: 8.9µM

Results for CCc1nc2c(c(-c3ccc(O)cc3)n1)CN(Cc1ccnn1C)CC2 ?
Pf Dd2 growth: inactive

Results for O=C(NC1CC(=O)N(c2ccc(Cl)cc2)C1)c1ccc(S(=O)(=O)N2CCOCC2)cc1 (centres undefined) ?
Pf Dd2 growth: inactive

What do the screens show for `COc1cccc([C@@H]2CN(C(=O)CCCC(=O)O)C[C@H]2C(=O)O)c1`?
Pf Dd2 growth: inactive

How did Cc1ccccc1CNC(=O)c1ccc(Cn2c(SCc3cccc(F)c3)nc3cccnc32)cc1 do in these assays?
Pf Dd2 growth: inactive

How did COCc1nc(C2CCCN(C(=O)CCc3ccccc3)C2)no1 (centres undefined) do in these assays?
Pf Dd2 growth: inactive

What do the screens show for `CCCNC(=O)NCC(=O)N1CCCCCNC(=O)CC1c1ccccc1` (centres undefined)?
Pf Dd2 growth: inactive

What do the screens show for `CC(C)CNC(=O)c1cc(C2CC2)nc2onc(C3CCCNC3)c12` (centres undefined)?
Pf Dd2 growth: inactive

What do the screens show for `COc1ccc(-n2nc(C3CCCN(C(=O)c4cccc(Cl)c4)C3)[nH]c2=O)cc1` (centres undefined)?
Pf Dd2 growth: inactive

What do the screens show for `Cc1ccc(C)c(NC(=O)[C@H]2CCC[C@H]2NC(=O)c2ccncc2)c1`?
Pf Dd2 growth: inactive

How did COc1ccc(CC(=O)N2C[C@H](c3nc(-c4cccnc4)no3)[C@@H](C)C2)cc1 do in these assays?
Pf Dd2 growth: inactive

What do the screens show for `CC(C)NC(=O)NC[C@H]1OC[C@@H](NC2CCNCC2)[C@@H]1O`?
Pf Dd2 growth: inactive

What do the screens show for `O=C(O)CCn1ncc2cc(OC3CCN(C(=O)c4cc(F)ccc4Cl)CC3)ccc21`?
Pf Dd2 growth: inactive

How did O=C(NCCF)c1cccc(S(=O)(=O)NCCCc2ccncc2)c1 do in these assays?
Pf Dd2 growth: inactive

What do the screens show for `CN1Cc2cccn2CC1CNC(=O)Cc1cccc(F)c1` (centres undefined)?
Pf Dd2 growth: inactive

Results for O=C(CC1CCCCC1)N1CCC(Cc2nc(-c3ccc(F)cc3)no2)CC1 ?
Pf Dd2 growth: inactive

What do the screens show for `CCC(C)NC(=O)c1ccc2c(c1)N(Cc1ccccc1)C(=O)c1ccccc1S2(=O)=O` (centres undefined)?
Pf Dd2 growth: 3.2µM

Results for CC[S+](=O)([O-])NC1CCN(C(=O)N2CC3CC(C2)[C@H]2CCCC(=O)N2C3)CC1 (some centres undefined) ?
Pf Dd2 growth: inactive

What do the screens show for `CCOc1ccc(NC(=O)C(NS(=O)(=O)c2cccc3nsnc23)c2ccccc2)cc1` (centres undefined)?
Pf Dd2 growth: inactive

How did O=C(O)Cn1nc(C2CCOCC2)nc1CC1NC(=O)NC1=O (centres undefined) do in these assays?
Pf Dd2 growth: inactive

What do the screens show for `COc1cccc(-c2cc(-c3ccc(=O)[nH]c3)c3cncn3c2)c1`?
Pf Dd2 growth: inactive

Results for CCOc1ccc(CC(=O)NC2CCCN(c3cc(-c4ccc(F)cc4)[nH]n3)C2)cc1OCC (centres undefined) ?
Pf Dd2 growth: inactive

How did O=C(CSc1nc2ccccc2n1Cc1ccccc1)NCc1ccccc1 do in these assays?
Pf Dd2 growth: inactive

What do the screens show for `CCn1cc(-c2ccccc2)cc1C(=O)NC1CCCC1`?
Pf Dd2 growth: inactive

How did OC[C@@H]1O[C@H](CNCc2cccc(Cl)c2)[C@H](N2CCCC2)[C@@H]1O do in these assays?
Pf Dd2 growth: inactive

How did Cc1ccc(-n2c(C)cc(C(=O)C(=O)Nc3ccccc3)c2C)c(C)c1 do in these assays?
Pf Dd2 growth: 5.01µM

What do the screens show for `Cc1nnnn1CCC(=O)N[C@@H]1COCC[C@@H]1OCc1cscn1`?
Pf Dd2 growth: inactive

Results for COC(=O)c1ccc(NC(=O)c2cnc(-c3ccc(C)cc3)nc2-c2ccncc2)cc1 ?
Pf Dd2 growth: inactive

How did Cc1ccc(C2CCN(C(=O)c3cnn(-c4cccc(Cl)c4)c3C3CCN(C(=O)OC(C)(C)C)CC3)C2)cc1 (centres undefined) do in these assays?
Pf Dd2 growth: 4.5µM

Results for CN(Cc1ccc(-c2ccccc2)cc1)C(=O)c1ccccc1Cl ?
Pf Dd2 growth: inactive

How did O=C(Nc1ccc(OC(F)(F)F)cc1)C1CCCN(S(=O)(=O)c2cccc3nonc23)C1 (centres undefined) do in these assays?
Pf Dd2 growth: inactive

What do the screens show for `Cc1ncccc1C(=O)N1CCC(c2noc(-c3ccccn3)n2)C1` (centres undefined)?
Pf Dd2 growth: inactive[5.79 µM]

How did CCc1ccc2nc(N(CCN(CC)CC)C(=O)c3cccs3)sc2c1 do in these assays?
Pf Dd2 growth: inactive

What do the screens show for `Cc1cccc(CNC(=O)c2ccc3c(c2)N(C)C2CCCCN2C3=O)c1` (centres undefined)?
Pf Dd2 growth: 3.98µM

How did CCc1noc(-c2cccn3c(CNC(=O)COc4ccc(F)cc4)nnc23)n1 do in these assays?
Pf Dd2 growth: 0.71µM

Results for CN1CCC2(Cc3ccccc3CN(C(=O)CCC(=O)O)C2)C1 (centres undefined) ?
Pf Dd2 growth: inactive

What do the screens show for `Cc1nn2c(c1-c1ccccc1[S+](C)(=O)[O-])N(Cc1ccccc1F)CCC2`?
Pf Dd2 growth: inactive

What do the screens show for `COc1ccc(C)cc1-n1c(-c2ccc(Cl)cc2)cc2c1CC(C)(C)CC2=O`?
Pf Dd2 growth: 1µM

Results for O=C(NCCCn1ccnn1)c1cccc(S(=O)(=O)N2CCOCC2)c1 ?
Pf Dd2 growth: inactive

Results for COc1ccc(C(=O)N[C@@H]2C=C[C@@H](c3c(C)nn(-c4ccc(C)c(Cl)c4)c3C)C2)cc1 ?
Pf Dd2 growth: 4.5µM

How did CC1=C(C(=O)Nc2ccccc2)C(c2cc(C)ccc2C)N2C(CC(=O)N3CCCC3)=CSC2=N1 (centres undefined) do in these assays?
Pf Dd2 growth: inactive

How did COc1cc2c(C(=O)N3CCN(c4ccc(F)cc4)CC3)cn(CC(C)C)c(=O)c2cc1OC do in these assays?
Pf Dd2 growth: 10µM

What do the screens show for `O=C(Cn1cccc1-c1nc(-c2ccc3c(c2)OCO3)no1)NCc1ccc(Cl)cc1`?
Pf Dd2 growth: inactive

How did COCCCN1CCCC2(CCN(C(=O)NCc3cccc(F)c3)C2)C1=O (centres undefined) do in these assays?
Pf Dd2 growth: inactive

Results for COCCn1ncc(N2CCCC(CC(=O)NCc3ccc(OC)cc3)C2)cc1=O (centres undefined) ?
Pf Dd2 growth: inactive

Results for Cn1cnc(S(=O)(=O)N2CCC(Cc3nncn3CC3CC3)CC2)c1 ?
Pf Dd2 growth: inactive

What do the screens show for `CC1(C(=O)NCc2cnccn2)CCCc2cnc(Nc3ccccc3F)nc21` (centres undefined)?
Pf Dd2 growth: inactive
